The campaign covered roughly 290,000 compounds. About 3,000 (1%) were called active. Rule as the data show it: active = inhibition mostly above about 36% (no sharp cut-off); inactive = mostly below about 34%. Only a selection was taken, and actives are over-represented in it overall.
Test: inhibition of NOD1-driven NF-kB reporter – cell-based, luminescence, uHTS, primary screen (AID 1578);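 also: HEK-293T reporter cells stimulated with the NOD1 agonist gamma-tri-DAP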
Conditions: NOD1-driven NF-kB luciferase reporter cells, at 4 µM, stronger effect = higher value

SMILES | inhibition
COc1cc(C(=O)N/N=C/C23CC[C@@H](O)CC2(O)CC[C@@H]2[C@@H]3CCC3(C)C(C4=CC(=O)OC4)CCC23O)ccc1O (some centres not stated) | -5.4% (inactive)
O=C(CN1CCCC1)Nc1ccc(Cl)cc1C(=O)c1ccccc1 | -5.6% (inactive)
C[C@H]1CCCC(=O)CCCCCc2cc(O)cc(O)c2C(=O)O1 | 10.7% (inactive)
NC(=S)c1cn(C2OC(CO)C(O)C2O)c2ncnc(N)c12 (configuration not stated) | 104% (active)
O=c1[nH]c(=S)n(C2CC2)c(O)c1C=NCC1CCCO1 (configuration not stated) | -13.4% (inactive)
COc1ccc(CNCCc2c(C)[nH]c3ccc(OC(F)(F)F)cc23)c(OC)c1 | 5.5% (inactive)
c1ccc(-c2cc(-c3ccccc3)[n+](-c3ccccc3)c(-c3ccccc3)c2)cc1 | 65.7% (active)
Cc1ccc2c(c1)CCCN2N=O | -27.4% (inactive)
O=C(NC1(C(F)(F)F)Oc2ccc(Cl)cc2O1)N1CCC2(CC1)OCCO2 (configuration not stated) | 5% (inactive)
COc1cccc(NP(=O)(Oc2ccccc2)Oc2ccccc2)c1 | -28.2% (inactive)
Cc1c(C=O)c2ccccc2n1Cc1ccccc1F | 5% (inactive)
Cc1cccc(C)c1NC(=O)c1cccn(Cc2ccc3c(c2)OC(F)(F)O3)c1=O | 21.8% (inactive)
CCc1ccc(CN2CCCC(C(=O)c3sccc3C)C2)o1 (configuration not stated) | -19% (inactive)
Cc1cc(C)n2nc(C)[n+](C)c2n1 | -17.4% (inactive)
Cn1cnnc1Sc1cc(N2CCNCC2)ccc1[N+](=O)[O-] | -17.2% (inactive)
O=P(Nc1ccccc1)(Nc1ccccc1)Oc1ccccc1 | -0.3% (inactive)
O=C1CN(C(=O)CN2CCCCC2)C(c2ccccc2)c2cc(Br)ccc2N1 (configuration not stated) | -24.1% (inactive)
O=c1c2ccccc2nc(-c2ccccc2)n1-c1ccccc1O | -8.3% (inactive)
CCNC(=O)[C@H]1O[C@@H](n2cnc3c(N)ncnc32)[C@H](O)[C@@H]1O | -5.6% (inactive)
O=C1CC(c2ccccc2)CC(O)=C1C=NCCN1CCN(C(=O)Cc2ccccc2)CC1 (configuration not stated) | 8.5% (inactive)
Cc1c(P(=S)(c2ccccc2)c2ccccc2)[n+]2ccccc2n1C | -18.7% (inactive)
CN1CCC2(O)OCCCC2C1 (configuration not stated) | 4.3% (inactive)

SMILES | inhibition
CCOc1ccc(C2(C#N)CC[N+](C)(C)CC2)cc1 | -0.5% (inactive)
COc1ccc(S(=O)(=O)NC(CC(=O)N2CCC3(CC2)OCCO3)C(C)C)cc1 (configuration not stated) | -3.9% (inactive)
Clc1cccc(Cl)c1C1N2CCCN12 (configuration not stated) | 8.1% (inactive)
C=C(C=O)C[C@@H]1C[C@H](O)C2OC3C[C@]4(C)OC5/C=C\CC6OC7C(CC=CCC6OC5CCCC4OC3CC2O1)OC1CC2OC3CC(=O)OC3C[C@@H](C)C[C@@]2(C)OC1C[C@@H]7C (some centres not stated) | 76% (active)
Cc1ncc(CN2CCCC(C(=O)c3sccc3C)C2)s1 (configuration not stated) | -24.9% (inactive)
CCC(=NCCO)c1c(O)n(-c2ccccc2)c(=O)[nH]c1=O | 11.4% (inactive)
Nc1ccccc1-[n+]1c(-c2ccccc2)cc(-c2ccccc2)cc1-c1ccccc1 | -5.4% (inactive)
C=CCn1c(O)c(/C(C)=N/N2CCCCCC2)c(=O)[nH]c1=O | -6.9% (inactive)
Cc1ccsc1C(=O)C1CCCN(Cc2cnc(N3CCCC3)s2)C1 (configuration not stated) | 11.2% (inactive)
Cc1ccsc1C(=O)C1CCCN(Cc2cc3ccccc3o2)C1 (configuration not stated) | 75.6% (active)
CCOC(=O)Cc1csc(NC(=O)c2c(O)c3ccccc3n(CCC(C)C)c2=O)n1 | -27.7% (inactive)
O=C(Nc1ccc(C(F)(F)F)cc1)c1cccn(Cc2ccc3c(c2)OC(F)(F)O3)c1=O | 59.7% (active)
Cc1ccc(C)c(NP(=O)(Oc2ccccc2)Oc2ccccc2)c1 | 48.1% (active)
O=C(CCCc1ccccc1)NCCc1cnc[nH]1 | -15.9% (inactive)
O=C(Nc1cccc(C(F)(F)F)c1)c1cccn(Cc2ccc3c(c2)OC(F)(F)O3)c1=O | 35.6% (inactive)
O=C(Cn1nc(-c2ccc(Cl)cc2)ccc1=O)N1CCC2(CC1)OCCO2 | -21% (inactive)
CCc1ccccc1NC(=O)N1C[C@H]2C[C@@H](C1)c1cccc(=O)n1C2 | 54.5% (active)
COc1cccc(C(=O)C2CN(C)CC2c2ccc(Cl)cc2)c1 (configuration not stated) | -33.4% (inactive)
Cc1cccc(NP(=O)(Oc2ccccc2)Oc2ccccc2)c1C | -22.3% (inactive)
O=C(NCc1ccccc1)c1cccn(Cc2ccccc2)c1=O | 2.3% (inactive)
COc1ccc(CC(=O)N2C[C@H]3C[C@@H](C2)c2cccc(=O)n2C3)cc1 | 24.2% (inactive)
CN1CCC(c2c[nH]c3ccccc23)C1 (configuration not stated) | 34.9% (active)

SMILES | inhibition
CCOc1ccc(-n2c(O)c(N=Nc3ccc([N+](=O)[O-])cc3)c(=O)[nH]c2=O)cc1 | -17.8% (inactive)
CN(C)C(=O)Oc1ccc2c(c1)O/C(=C\c1cccc([N+](=O)[O-])c1)C2=O | -9.1% (inactive)
CCCCCCn1c(=O)c(C(=O)Nc2nc(CC(=O)OCC)cs2)c(O)c2ccccc21 | 58.7% (active)
S=C(NCCc1ccccc1)NCCc1cnc[nH]1 | 0.7% (inactive)
O=C(Nc1ccccc1)c1cccn(Cc2ccccc2)c1=O | 23% (inactive)
O=[N+]([O-])c1ccc(NCc2ccc(Cl)cc2)c2ccncc12 | 37% (active)
O=[N+]([O-])c1ccc(Nc2ccccc2)cc1 | 26.1% (inactive)
CC(C)(C)C(=O)c1cn(CC(=O)NCc2ccco2)c2ccccc12 | -39.1% (inactive)
CCCCOC(=O)C1=C(N)OC2=C(C(=O)CCC2)[C@]12C(=O)N(C)c1ccccc12 | 2.2% (inactive)
O=C1NC(=O)N(CCc2ccc(F)cc2)C(=O)/C1=C/c1ccco1 | 10.2% (inactive)
COC(=O)c1c(C)n(Cc2ccccc2)c2ccc(O)cc12 | 19.6% (inactive)
COCc1cc(OC(=O)N(C)C)nc2c1c(C)nn2C | -6.7% (inactive)
C[C@H]1CCC[C@H](O)CCCCCc2cc(O)cc(O)c2C(=O)O1 | 71.9% (active)
CCCCCCn1c(=O)c(C(=O)Nc2ccncc2)c(O)c2ccccc21 | 63.9% (active)
Cc1nn(Cc2ccccc2Cl)c(Cl)c1C(=O)OCC(=O)NCc1ccco1 | 2.8% (inactive)
CCCCCn1c(=O)c(C(=O)Nc2nc(CC(=O)OCC)cs2)c(O)c2ccccc21 | -28.8% (inactive)
Cc1ccc(CN(Cc2ccccc2)C(=S)NCC(=O)N2CCC3(CC2)OCCO3)o1 | -33.5% (inactive)
Cc1ccccc1-n1c(O)c(C=NCCN2CCOCC2)c(=O)[nH]c1=O | -5.7% (inactive)
O=C(Nc1cccc(Cl)c1)c1c(O)c2c(n(Cc3ccccc3)c1=O)CCCC2 | -38.5% (inactive)
CC12CC[C@H]3[C@@H](CCC4(O)C[C@H](O)CCC34/C=N/NC(=O)c3ccccc3O)C1(O)CCC2C1=CC(=O)OC1 (some centres not stated) | 4.5% (inactive)
COC(=O)c1c(C)n(Cc2ccc3c(c2)OCO3)c2ccc(O)cc12 | 48.3% (active)
O=C1NC(=O)N(CCc2ccc(F)cc2)C(=O)/C1=C/c1cccs1 | 12.9% (inactive)

SMILES | inhibition
Cc1c(N)c(C)c([N+](=O)[O-])c(C)c1[N+](=O)[O-] | 69.5% (active)
O=C(/C=C/c1ccccc1)NCCc1cnc[nH]1 | 32.6% (active)
Cc1ccc(CN2CCCC(C(=O)c3sccc3C)C2)o1 (configuration not stated) | -19.5% (inactive)
CC(C)c1oc(=O)cc2c1[C@@H](O)[C@H]1OC(=O)[C@@]3(C)C[C@@H](O)[C@@H](O)[C@@]2(C)C13 (some centres not stated) | 96.2% (active)
CCCCCn1c(=O)c(C(=O)Nc2ccccn2)c(O)c2ccccc21 | -4.7% (inactive)
COc1cc2c(cc1OC)[C@@H]1C(=O)c3ccc4c(c3O[C@@H]1CO2)C[C@H](C(C)C)O4 | 58.9% (active)
COc1ccccc1NC(=O)N1C[C@@H]2C[C@@H](C1)c1cccc(=O)n1C2 | -34.3% (inactive)
CCOC(=O)c1[nH]ncc1CN1CCCC(C(=O)c2cccc(Cl)c2)C1 (configuration not stated) | -5.2% (inactive)
O=C1NC(=O)C(=Cc2ccc(Sc3ccccc3)o2)C(=O)N1 | 1.7% (inactive)
CCOC(=O)c1c(C)n(Cc2ccc3c(c2)OCO3)c2ccc(O)cc12 | -7.9% (inactive)
O=c1[nH]c(=O)n(-c2ccccc2)c(O)c1N=Nc1ccc(Br)cc1 | 60.1% (active)
COCCOC(=O)C1=C(N)Oc2c(c(=O)oc3ccccc23)C1c1ccncc1 (configuration not stated) | -14.2% (inactive)
COc1ccc(CCN(C)Cc2ccc(F)cc2F)cc1OC | -4.5% (inactive)
CC1(C)C[C@H]2C=C(C=O)[C@]3(C=O)C[C@]3(C)[C@H]2C1 | 106% (active)
CCCCCn1c(=O)c(C(=O)NCc2ccncc2)c(O)c2ccccc21 | 21.6% (inactive)
Cc1ccsc1C(=O)C1CCCN(Cc2cnc(N(C)C)s2)C1 (configuration not stated) | -26.4% (inactive)
CC(C)Sc1nnc([C@@H](N)Cc2c[nH]c3ccccc23)o1 | -2.5% (inactive)
OC(CN1CCC(c2c[nH]c3ccccc23)CC1)C(F)(F)F (configuration not stated) | 1.1% (inactive)
CC(C)c1ccc(N2C(=O)NC(=O)/C(=C/C=C/c3ccco3)C2=O)cc1 | 56.9% (inactive)
CCCCn1c(=O)c(C(=O)Nc2ccccc2)c(O)c2ccccc21 | 14.3% (inactive)
O=C1NC(=O)N(CCc2ccc(F)cc2)C(=O)/C1=C/C=C/c1ccccc1 | 42.2% (active)
